This is part of a sample that, as a whole, favours compounds with a hit. Of some 83,000 tested, about 20% had one in any assay.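 48-hour exposure, single concentration, 96-well plates; percent growth endpoint where 0 means no net growth. Active: below 10.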 A number with no mark means an inactive call. The source made the active and inactive calls.

The test has as its system HL-60(TB) leukemia. Put plainly: NCI-60 one-dose screen, 48 h (100 = growth as untreated, 0 = no growth, -100 = all killed). The following applies: 10 µM unless noted.
On to `Cc1ccc(N2C(=O)C=CC2=O)cc1`, for which the growth is 63.2%.
For `O=C(Nc1cccc(Cl)c1)Nc1ncc(CCNc2ncnc3ccsc23)s1` the value was 8.72% (active).
In the case of `CCOC(=O)C#Cc1c(C(=O)OCC)nnn1[C@@H]1O[C@H](COC(C)=O)[C@@H](OC(C)=O)[C@H]1OC(C)=O`, the growth is 74%.
As for `N#CC1=C(N)Oc2ccc3ccccc3c2C1c1ccc([N+](=O)[O-])cc1` (stereo unspecified), the figure is 39.8%.
For `COc1ccccc1C(=O)Nc1cccc(-c2cc(=O)c3c(OC)c(OC)c(OC)cc3o2)c1` the value was 57.7%.
For `COc1cc(/C=N/Nc2nc(-c3ccc(F)cc3)c(C#N)c(N3CCOCC3)n2)ccc1O` the value was 72.5%; for `Cc1cc(SC#N)ncn1`, 102%; for `COc1ccc2c(c1)NC(=O)CN2c1nc(C)nc2ccccc12`, -6.18% (active).
`CCc1ccc(OC(=O)CCl)cc1`: the growth is 102%.
As to `O=[N+]([O-])c1cccc(C2c3ccccc3Oc3ccccc32)c1`, the growth was 99%.
For `O=S(=O)(O)c1ccc(N/N=C/c2ccccc2Cl)cc1` the value was 101%; for `N#C/C(=C\c1ccc(-c2ccccc2F)o1)c1nc(-c2ccco2)cs1`, 91.2%.
As for `Cc1cn([C@]2(CF)O[C@H](CO)C2C)c(=O)[nH]c1=O` (stereo partly specified), the figure is 105%.
For the compound `Cc1oc2c(C)c3oc(=O)cc(C)c3cc2c1CCl`, the growth was 70.8%.
For the compound `O=C1c2ccccc2CCC1(Br)Br`, the growth was -31.3% (active).
Turning to `COc1ccccc1NC(=O)c1cc2cc(Br)ccc2cc1O`, the growth was -33.7% (active).
As for `C=C1CC[C@@H]2[C@](C)(COC(C)=O)[C@H](OC(C)=O)CC[C@@]2(C)[C@@H]1CC(NCc1ccccc1)C1=CCOC1=O` (stereo partly specified), the growth is -9.93% (active).
Regarding `O=S(=O)(/N=C1C=C/C(=N\S(=O)(=O)c2ccccc2)c2ccccc2\1)c1ccccc1`, the growth is 100%.
Turning to `c1ccc(-c2nc([P+](c3ccccc3)(c3ccccc3)c3ccccc3)c(N3CCOCC3)o2)cc1`, the growth is -12% (active).
For `Cc1cc(N2CCCCC2)nc(N(CCNc2ccnc3cc(Cl)ccc23)Cc2ccco2)n1` the value was -46.3% (active); for `CN1CCN(c2ccc3cc(-c4nc5ccccc5[nH]4)c(=O)oc3c2)CC1`, 73%; for `C=C1C(=O)O[C@H]2[C@H]1CC/C(CNC(=O)/C=C/c1ccccc1F)=C\CC[C@@]1(C)O[C@@H]21`, -31.9% (active).
For `CC(C)[C@H]1CCC2=C3CC[C@]45OC(=O)[C@@]6(CCC(C)(C)C[C@H]64)CC[C@@]5(C)[C@]3(C)CC[C@@]21C` the value was 3.99% [100 µM] (active).
In the case of `CS(=O)(=O)Nc1cc(-c2ccc3ncnc(Nc4ccc(F)c(Cl)c4)c3c2)ccc1Cl`, the growth is 65.3%.
For `COc1ccc(Nc2ncccc2/C=C/C(=O)c2cc(OC)c(OC)c(OC)c2)cc1` the value was -42.4% (active).
For `C[C@@H]1O[C@@H](O[C@@H]2C[C@H](c3ccc4c(c3O)C(=O)C3=C(C4=O)[C@@]4(O)C(=O)C[C@](C)(O)C[C@@]4(O)C=C3)O[C@H](C)[C@H]2O)CC[C@@H]1O[C@H]1C[C@@H](O)[C@H](O)[C@@H](C)O1` the value was 99.4%.

These data come from PubChem BioAssay (NCI).
